A short description of experiment [1]: qHTS assay to identify small molecule agonists of the hypoxia (HIF-1) signaling pathway - cell viability counter screen (AID 1224844; calls by dose curve; further: nearly all actives have a fitted effect of over 50% in size; further: potency means the concentration at half of the fitted maximal effect). The method, boiled down:
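Cells (HRE-bla ME-180, 2,000 per well) sat 5 hrs at 37C, got compound for 17 hrs, were read for CCF4-AM FRET, and were finally lysed with CellTiter-Glo for a 30 min room-temperature luminescence read.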
In general terms: Quantitative high-throughput screening tests each substance at several concentrations.

The nature of experiment [2]: qHTS assay to identify small molecule agonists of H2AX (AID 1224845; active means well fitted activation curve with a large enough effect in the signal ratio in the repeat runs, not every such curve was filed as active; the % refers to the signal ratio; further: on the % scale 0 is the no-effect control and ±100 the full control effect). An outline of the steps:
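Wild-type CHO-K1 cells, plated overnight, exposed 3hr at 37C to 15 concentrations (0.76% DMSO final). Lysed, then HTRF anti-pH2AX (S139) cryptate and anti-H2AX-d2 antibodies, 24 hr room temperature; 665/620 nm emission read.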

Experiment [3] in a line: qHTS RealTime-Glo MT Cell Viability Assay in HepG2 cells - 24 hour (AID 1224867). Further: nearly all actives have a fitted effect of over 50% in size. Further: potency means the concentration at half of the fitted maximal effect. The method, boiled down:
(§1)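 Luminescence read-out: viable HepG2 cells reduce a prosubstrate to a NanoLuc substrate, giving a signal proportional to live cell number. Reads taken at 0, 8, 16, 24, 32 and 40 h of compound exposure at 37 C.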

The nature of experiment [4]: qHTS RealTime-Glo MT Cell Viability Assay in HEK293 cells - 32 hour (AID 1224868). Further: nearly all actives have a fitted effect of over 50% in size. Further: potency means the concentration at half of the fitted maximal effect. The method, boiled down:
(§2)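 Nonlytic real-time viability readout: viable cells convert prosubstrate to NanoLuc substrate, giving luminescence proportional to live cell number. HEK293, 600 cells/well, compound added after 5 h, continuous culture at 37 C.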

Experiment [5] can be described thus: A CellTox Green Cytotoxicity Assay to monitor cytotoxicity in HEK293 cells - 0 hour (AID 1224869). Further: nearly all actives have a fitted effect of over 50% in size. Further: potency means the concentration at half of the fitted maximal effect. On Cytotoxicity: on the % scale 0 is the no-effect control and ±100 the full control effect. An outline of the steps: (§3)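 Fluorescence intensity, read at 0, 8, 16, 24, 32 and 40 h of compound treatment, reflected dye binding to DNA of dead HEK293 cells; compounds (23 nL, DMSO) were added 5 h after plating cells with reagent.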
Experiment [6] can be described thus: qHTS RealTime-Glo MT Cell Viability Assay in HepG2 cells - 40 hour (AID 1224870). Further: nearly all actives have a fitted effect of over 50% in size. Further: potency means the concentration at half of the fitted maximal effect. The method, boiled down:
(§4)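 HepG2 cells (600/well) mixed with RealTime-Glo MT reagent, settled 5 h at 37 C/5% CO2 before compound addition. Nonlytic NanoLuc luminescence from viable-cell prosubstrate reduction read repeatedly during 40 h treatment at 37 C.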

Experiment [7] is described as follows: A CellTox Green Cytotoxicity Assay to monitor cytotoxicity in HEK293 cells - 40 hour (AID 1224871). Further: nearly all actives have a fitted effect of over 45% in size. Further: potency means the concentration at half of the fitted maximal effect. An outline of the steps:
as §3

Experiment [8] in a line: qHTS RealTime-Glo MT Cell Viability Assay in HEK293 cells - 16 hour (AID 1224872). Further: nearly all actives have a fitted effect of over 50% in size. Further: potency means the concentration at half of the fitted maximal effect. The method, boiled down:
as §2

Experiment [9] can be described thus: qHTS RealTime-Glo MT Cell Viability Assay in HepG2 cells - 8 hour (AID 1224873). Further: nearly all actives have a fitted effect of over 55% in size. Further: potency means the concentration at half of the fitted maximal effect. The method, boiled down: as §4
A short description of experiment [10]: qHTS RealTime-Glo MT Cell Viability Assay in HEK293 cells - 40 hour (AID 1224874). Further: nearly all actives have a fitted effect of over 50% in size. Further: potency means the concentration at half of the fitted maximal effect. On max response: on the % scale 0 is the no-effect control and ±100 the full control effect. The conditions noted are these: RealTime-Glo luminescence; max response: stronger effect = lower value. An outline of the steps: (§5)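 Viable HEK293 cells reduce a cell-permeant prosubstrate; the product diffuses out and is consumed by NanoLuc in the medium to give light. Compounds went in after a 5 h incubation and plates were read over the treatment course.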

Experiment [11] is described as follows: A CellTox Green Cytotoxicity Assay to monitor cytotoxicity in HepG2 cells - 16 hour (AID 1224876). Further: nearly all actives have a fitted effect of over 45% in size. Further: potency means the concentration at half of the fitted maximal effect. An outline of the steps: (§6)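 Using 1536-well format, dye-containing HepG2 suspension was seeded, allowed 5 h at 37 C/5% CO2, dosed by pintool with compounds, positive and negative controls, and imaged for fluorescence across 40 h.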
Experiment [12] is described as follows: qHTS RealTime-Glo MT Cell Viability Assay in HepG2 cells - 32 hour (AID 1224877). Further: nearly all actives have a fitted effect of over 55% in size. Further: potency means the concentration at half of the fitted maximal effect. An outline of the steps:
as §1

Experiment [13] in a line: A CellTox Green Cytotoxicity Assay to monitor cytotoxicity in HepG2 cells - 40 hour (AID 1224879). Further: nearly all actives have a fitted effect of over 40% in size. Further: potency means the concentration at half of the fitted maximal effect. An outline of the steps:
as §6

Experiment [14] is described as follows: qHTS RealTime-Glo MT Cell Viability Assay in HEK293 cells - 0 hour (AID 1224880). Further: top concentration of the series differs between compounds; on the % scale 0 is the no-effect control and ±100 the full control effect; nearly all actives have a fitted effect of over 45% in size. The method, boiled down: as §5
The nature of experiment [15]: qHTS assay to identify small molecule agonists of H2AX - cell viability counter screen (AID 1224847; calls by dose curve; further: nearly all actives have a fitted effect of over 30% in size; further: potency means the concentration at half of the fitted maximal effect). An outline of the steps:
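For this counter screen, overnight-attached CHO-K1 cells received test compounds (15 concentrations, 0.76% DMSO final); 3 hr later at 37C, CellTiter-Glo reagent was added and luminescence recorded after 30 min at room temperature.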

Experiment [16] can be described thus: A CellTox Green Cytotoxicity Assay to monitor cytotoxicity in HepG2 cells - 24 hour (AID 1224878). Further: nearly all actives have a fitted effect of over 45% in size. Further: potency means the concentration at half of the fitted maximal effect. On Cytotoxicity: on the % scale 0 is the no-effect control and ±100 the full control effect. The method, boiled down: as §6
The nature of experiment [17]: A CellTox Green Cytotoxicity Assay to monitor cytotoxicity in HEK293 cells - 24 hour (AID 1224875). An outline of the steps:
as §3

A short description of experiment [18]: qHTS assay to identify small molecule antagonists of the estrogen related receptor (ERR) signaling pathway from Tox21 library (AID 1224848). The method, boiled down:
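Luminescent reporter read-out (ONE-Glo) from NTP's ERR cell line after 18 h treatment at 37 C with DMSO-dissolved Tox21 compounds; cells pre-plated 6 h beforehand at 2,000 per well.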

The nature of experiment [19]: qHTS assay to identify small molecule agonists of the estrogen related receptor (ERR) signaling pathway from Tox21 library (AID 1224849; calls by dose curve; further: on the % scale 0 is the no-effect control and ±100 the full control effect; nearly all actives have a fitted effect of over 15% in size). The settings on record: ERR reporter cell line, ONE-Glo luciferase, 18 h. The method, boiled down: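 Screening used an NTP-provided ERR luciferase cell line. Compounds in DMSO were added 6 h after seeding and left 18 h at 37 C before a 30 min ONE-Glo step and luminescence reading.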

Several values for one entry are separate records, joined by “and”; a condition that tells them apart may be missing. Equal values may be shown once. Results filed as inconclusive are left out. A structure can be active in one record and inactive in another. Activity calls are given as the source filed them. Unless noted, the call rests on the fitted dose curve; in most records, active means well fitted curve in the direction sought with a large enough effect in the repeat runs; inconclusive means weak or mixed curves; inactive means no such curve, though single readings can be large; an effect the other way counts as inactive or inconclusive.

Consider `CC(C)(C)c1ccccc1O`, for which the Potency entry in experiment [1], in experiment [2], in experiment [3], in experiment [4], in experiment [5] and in experiment [6] was “inactive” in each case. For the same compound, the Potency entry in experiment [8], in experiment [9], in [12] and in experiment [14] was “inactive” in each case. Also, the Potency in experiment [7] was 39.4 µM (active); in [11], 44.2 µM (active); in experiment [13] it was 49.5 µM (active) and 49 µM (active). In addition, in experiment [10], the max response was -18.3% (inactive) and -0.927% (inactive).
In the case of `Cc1cc(Cl)ccc1OCCCC(=O)O`, the Potency entry in experiment [1], in experiment [2], in [15], in experiment [3], in [4] and in [7] was “inactive” each time. Besides, the Potency entry in experiment [8], in [9], in experiment [11], in [12], in experiment [13] and in [14] was “inactive” throughout. For the same compound, in experiment [10], the max response was 5.09% (inactive) and 8.04% (inactive).
Turning to `NC(=S)Nc1ccccc1`, the Potency entry in experiment [1], in [2], in experiment [3], in [8], in experiment [9] and in [12] was “inactive” each time. In experiment [14], the Potency result is “inactive”. Besides, the Potency in [4] is 5.59 µM (active) and inactive; in [5], 49.8 µM (active) and inactive; in [7] it was 49.8 µM (active) and inactive; in experiment [10], 4.98 µM (active); in experiment [11] it was 49.8 µM (active) and inactive; in experiment [16], 49.8 µM (active) and inactive. Also, the Potency in experiment [13] was 55.9 µM (active) and inactive. Further, in experiment [10], the max response was -2.05% (inactive).
Regarding `C[C@]12CCC(=O)C[C@@H]1CC[C@@H]1[C@@H]2CC[C@]2(C)[C@@H](O)CC[C@@H]12`, the Potency result in experiment [1], in [3], in experiment [5], in [6], in [9] and in [17] was “inactive” throughout. Also, the Potency result in [11], in [12] and in [14] was “inactive” in each case. Further, the Potency in experiment [15] was 79.1 µM (active); in experiment [4], 21.6 µM (active); in experiment [7] it was 43.1 µM (active) and inactive; in experiment [8], 21.6 µM (active); in experiment [10], 21.6 µM (active).
On to `O=P(O)(O)CCCl`, for which the Potency result in experiment [1], in [2], in experiment [15], in experiment [3], in [4] and in [7] was “inactive” in each case. The Potency entry in [8], in experiment [9], in experiment [17], in [11], in experiment [12] and in experiment [16] was “inactive” throughout. The Potency entry in experiment [13] and in [14] was “inactive” each time. For the same compound, in experiment [10], the max response is -0.529% (inactive) and 21.1% (inactive).
Take `Oc1cc(Cl)ccc1Oc1ccc(Cl)cc1Cl`: the Potency in [1] was 50.1 µM (active) and inactive; in [18] it was 11.1 µM (active) and 18.8 µM (active); in experiment [3], 42.2 µM [cytotoxic] (active) and 23.9 µM (active); in experiment [4] it was 20 µM (active); in experiment [6], 44.7 µM (active); in experiment [7] it was 44.7 µM (active). Also, the Potency in experiment [8] is 22.4 µM (active) and 23.9 µM (active); in [9], 22.4 µM (active) and 23.9 µM (active); in experiment [10], 34.1 µM (active); in experiment [11], 44.7 µM (active) and 19 µM (active); in experiment [12], 25.1 µM (active); in [16], 22.4 µM (active) and 21.3 µM (active). In addition, in experiment [13], the Potency was 25.1 µM (active) and 23.9 µM (active). Moreover, the Potency result in [2], in experiment [5] and in [14] was “inactive” each time. In addition, the figures for the activity change, positive = activation in [19] (at 42.5 µM (top of the series)) and in [19] (at 92.4 µM (top of the series)) were -45.8% (inactive) and -47.1% (inactive), respectively.
Regarding `c1ccc(P(c2ccccc2)c2ccccc2)cc1`, the Potency result in experiment [2], in experiment [3], in [4], in [5], in experiment [6] and in experiment [7] was “inactive” in each case. The Potency entry in experiment [8], in experiment [9], in experiment [11], in experiment [12], in experiment [16] and in experiment [13] was “inactive” in each case. Further, the Potency entry in [14] was “inactive”. Further, the max response in [10] is -31.4% (inactive).

The values above are taken from PubChem BioAssay (Tox21).
